In the antibiotic and cytotoxicity screens of Wong et al. (2023):
In all, about 39,000 compounds went through this assay and about 3,300 (8.5%) were called active. The sample as a whole holds a higher share of actives than the screen did.

The compounds below were run on HepG2 (assay: cytotoxicity call (relative viability < 0.9)). Conditions: 10 µM.

SMILES | cytotoxicity call
Cc1noc(C)c1S(=O)(=O)N(C)C[C@@H]1Oc2c(NS(=O)(=O)c3ccccc3)cccc2C(=O)N([C@H](C)CO)C[C@@H]1C | inactive
CCC(=O)N(C)C[C@@H]1Oc2ncc(C#C[C@H](C)O)cc2C(=O)N([C@@H](C)CO)C[C@H]1C | inactive
CC(=O)N(C)C[C@@H]1Oc2cc(C#CCN(C)C)ccc2S(=O)(=O)N([C@@H](C)CO)C[C@H]1C | inactive
C[C@@H]1CCCCO[C@H](CN(C)C(=O)Cc2ccccc2)[C@@H](C)CN([C@H](C)CO)C(=O)c2cc(NC(=O)Nc3ccc(F)cc3)ccc2O1 | inactive
O=c1cc(-c2ccccc2)oc2ccccc12 | inactive
Cc1ccc(S(=O)(=O)N2C[C@@H](O)COC[C@@H]3O[C@H](CC(=O)NCc4ccc(Cl)c(Cl)c4)CC[C@H]32)cc1 | inactive
C[C@@H]1CN([C@@H](C)CO)C(=O)c2cc(NC(=O)Nc3cccc4ccccc34)ccc2O[C@@H](C)CCCCO[C@@H]1CN(C)S(=O)(=O)c1cccs1 | inactive
C[C@@H]1CN([C@H](C)CO)C(=O)Cc2cc(NC(=O)Nc3ccc(C(F)(F)F)cc3)ccc2O[C@@H]1CN(C)C(=O)Nc1ccc(F)cc1 | active
C[C@H]1CCCCO[C@H](CN(C)Cc2ccc(Cl)c(Cl)c2)[C@@H](C)CN([C@@H](C)CO)C(=O)c2cc(NC(=O)c3ccccc3)ccc2O1 | inactive
COc1ccc2c3c(n(c2c1)C)[C@@H](CO)N(C[C@]13CCN(CC1)Cc1cccc(c1)F)C(=O)Nc1ccc(cc1)F | inactive
O=C(C1=C[C@H](c2csc3ccccc23)C[C@H](OCc2ccc(CO)cc2)O1)N1CCN(Cc2ccc3c(c2)OCO3)CC1 | inactive
C[C@@H]1CN([C@H](C)CO)C(=O)c2cc(NC(=O)CCC(F)(F)F)ccc2O[C@@H](C)CCCCO[C@H]1CN(C)C(=O)Nc1cccc2ccccc12 | active
COc1ccc(CN(C)C[C@H]2OCCCC[C@H](C)Oc3ccc(NS(=O)(=O)c4ccc(F)cc4)cc3C(=O)N([C@H](C)CO)C[C@@H]2C)cc1 | inactive
CN1C(=O)c2cc(NC(=O)c3ccc(C(F)(F)F)cc3)ccc2OC[C@@H]2O[C@H](CC(=O)NC3Cc4ccccc4C3)CC[C@H]21 | inactive
COc1ccc2c3c(n(c2c1)C)[C@@H](CO)N(C[C@]13CCN(CC1)Cc1ccncc1)C(=O)CN1CCOCC1 | inactive
COCC(=O)Nc1ccc2c(c1)C(=O)N(C)C[C@H](OC)[C@H](C)CN(C(=O)Cc1cccnc1)[C@H](C)CO2 | inactive
CC(C)NC(=O)N(C)C[C@@H]1OCCCC[C@H](C)Oc2ccc(NC(=O)Nc3cccc4ccccc34)cc2C(=O)N([C@@H](C)CO)C[C@H]1C | inactive
C[C@H]1CCCCO[C@H](CN(C)Cc2ccccc2)[C@@H](C)CN([C@@H](C)CO)C(=O)c2cc(NC(=O)c3ccncc3)ccc2O1 | inactive
C[C@@H]1CCCCO[C@@H](CN(C)S(=O)(=O)c2ccc(F)cc2)[C@H](C)CN([C@H](C)CO)C(=O)c2cc(NC(=O)Nc3ccc(F)cc3)ccc2O1 | active
CCS(=O)(=O)N1C[C@]2(CCN(CC2)C(=O)Nc2c(noc2C)C)c2c(n(c3cc(ccc23)OC)C)[C@@H]1CO | inactive
C[C@@H]1CN([C@@H](C)CO)C(=O)c2cc(NC(=O)Nc3ccc(C(F)(F)F)cc3)ccc2O[C@@H](C)CCCCO[C@@H]1CN(C)C(=O)NC1CCCCC1 | inactive

SMILES | cytotoxicity call
C[C@@H]1CN([C@H](C)CO)S(=O)(=O)c2ccc(C#CC3CC3)cc2O[C@H]1CN(C)C(=O)Cc1ccncc1 | inactive
C[C@@H]1CN([C@@H](C)CO)C(=O)Cc2cc(NC(=O)c3ccncc3)ccc2O[C@H]1CN(C)Cc1ccc(Oc2ccccc2)cc1 | active
CO[C@@H]1CN(C)C(=O)c2ccc(NC(=O)Nc3ccccc3)cc2OC[C@H](C)N(C(=O)CN(C)C)C[C@@H]1C | inactive
CCCNC(=O)N1C[C@@H](O)COC[C@H]2O[C@H](CC(=O)N3CCN(C)CC3)CC[C@@H]21 | inactive
C[C@H](CO)N1C[C@H](C)[C@@H](CN(C)CC2CCCCC2)OCCCC[C@H](C)Oc2ccc(NC(=O)Nc3ccc4c(c3)OCO4)cc2C1=O | inactive
CN1CCN(C(=O)C[C@@H]2CC[C@@H]3[C@H](COc4ccc(NC(=O)C5CCOCC5)cc4C(=O)N3C)O2)CC1 | inactive
C[C@H](CO)N1C[C@H](C)[C@H](CN(C)C(=O)NC2CCCCC2)OCCCC[C@H](C)Oc2ccc(NC(=O)Nc3ccccc3)cc2C1=O | inactive
C[C@H](CO)N1C[C@H](C)[C@H](CN(C)C(=O)Nc2ccc3c(c2)OCO3)Oc2cc(C#Cc3cccnc3)ccc2S1(=O)=O | inactive
C[C@@H]1CN([C@@H](C)CO)C(=O)c2cc(NS(=O)(=O)c3cn(C)cn3)ccc2O[C@@H]1CN(C)CC1CC1 | inactive
CC(C)NC(=O)Nc1ccc2c(c1)CC(=O)N([C@@H](C)CO)C[C@@H](C)[C@@H](CN(C)S(=O)(=O)c1ccccc1)O2 | inactive
C[C@@H]1CCCCO[C@H](CN(C)C(=O)Nc2ccc(C(F)(F)F)cc2)[C@@H](C)CN([C@H](C)CO)C(=O)c2cc(NC(=O)Nc3ccc(F)cc3)ccc2O1 | active
C[C@@H]1O[C@@H](O[C@@H]2C=C(CO)[C@H]3[C@H](O[C@@H]4O[C@H](CO)[C@@H](O)[C@H](O)[C@H]4O)OC=C[C@H]32)[C@H](O)[C@H](O)[C@H]1OC(=O)/C=C/c1ccccc1 | inactive
CC(C)=CCC/C(C)=C/CC/C(C)=C/CC/C(C)=C/CO | inactive
COC(=O)C[C@@H]1C[C@@H](C)[C@@H]2C(=O)c3c(O)c4c(c(O)c3C(=O)[C@@H]2[C@@H]1O)[C@H]1C[C@@H](O)[C@@]4(O)[C@@H](C)O1 | active
COc1ccc(NC(=O)Nc2ccc3c(c2)C(=O)N([C@@H](C)CO)C[C@@H](C)[C@@H](CN(C)C(=O)Nc2cccc4ccccc24)OCCCC[C@H](C)O3)cc1 | inactive
C[C@H](CO)N1C[C@H](C)[C@H](CN(C)S(C)(=O)=O)Oc2ccc(NC(=O)CCCCCC(=O)Nc3ccccc3N)cc2CC1=O | inactive
C[C@@H]1CN([C@@H](C)CO)C(=O)Cc2cc(NS(C)(=O)=O)ccc2O[C@@H]1CN(C)Cc1ccc(C(F)(F)F)cc1 | inactive
O=C(Cc1ccncc1)NCC[C@@H]1CC[C@@H](NC(=O)C2CCOCC2)[C@H](CO)O1 | inactive
Cc1nc(-c2ccc(Cl)cc2)c(-c2ccccc2)s1 | active
C/C=C/C(=O)N1CCC=CC1=O | inactive
C[C@@H]1CN([C@@H](C)CO)C(=O)c2cc(NC(=O)Nc3ccc(C(F)(F)F)cc3)ccc2O[C@H]1CN(C)CC1CCCCC1 | active
